Reference: the supplement of paper PMC10849652
Targets with a hit are over-represented here; the source holds about 8,800 in all. About 0.5% of all pairs of compound and target were hits. Values without a mark were called inactive.

Key:
Assay in all cases: log2 fold change, soluble protein after heating vs DMSO (PISA); higher = thermal stabilisation; K562 lysate, 10 uM; active = over 0.2 and 3.5 SD of the protein, either way, in both replicates (recomputed)
vemurafenib = compound: CCCS(=O)(=O)Nc1ccc(F)c(C(=O)c2c[nH]c3ncc(-c4ccc(Cl)cc4)cc23)c1F [vemurafenib]
Outline: (§1)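 Thermal stability, expressed as log-two fold change relative to solvent controls, is given from duplicates. Crude K562 extract in PBS pH 7.4 with 1 mM MgCl2, at 1 mg/mL protein, was treated with 10 μM compound for 30 min and heated in aliquots for 3 min across 48°C-58°C. After pooling, adjustment to 0.5% NP-40 at 4°C and centrifugation at 21,000xg for 90 min, supernatant protein was measured by TMTpro 16plex LC-MS/MS with channel sums equalised.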

[1] = compound: CCCS(=O)(=O)Nc1ccc(F)c(C(=O)c2c[nH]c3ncc(Cl)cc23)c1F
Outline: as §1

barasertib = compound: CCN(CCCOc1ccc2c(Nc3cc(CC(=O)Nc4cccc(F)c4)[nH]n3)ncnc2c1)CCOP(=O)(O)O [barasertib]
Outline: as §1

[2] = compound: CC[C@@H]1C(=O)N(C)c2cnc(Nc3ccc(C(=O)NC4CCN(C)CC4)cc3OC)nc2N1C1CCCC1
Outline: as §1

volasertib = compound: CC[C@@H]1C(=O)N(C)c2cnc(Nc3ccc(C(=O)N[C@H]4CC[C@H](N5CCN(CC6CC6)CC5)CC4)cc3OC)nc2N1C(C)C [volasertib]
Outline: as §1

[3] = compound: CCn1c(C(=O)N(C2CC2)C2CC2)cc2c3c(ncn3C)c(Nc3cc(C)n(C)n3)nc21
Outline: as §1

[4] = compound: CCn1cc(-c2ccnc3[nH]c(-c4cccc(CN(C)C)c4)cc23)c(-c2ccc(NC(=O)N(C)C)cc2)n1
Outline: as §1

[5] = compound: CN1CCC(CNc2ccc3ncc(-c4cccc(OC(F)(F)F)c4)n3n2)CC1
Outline: as §1

saracatinib = compound: CN1CCN(CCOc2cc(OC3CCOCC3)c3c(Nc4c(Cl)ccc5c4OCO5)ncnc3c2)CC1 [saracatinib]
Outline: as §1

sotrastaurin = compound: CN1CCN(c2nc(C3=C(c4c[nH]c5ccccc45)C(=O)NC3=O)c3ccccc3n2)CC1 [sotrastaurin]
Outline: as §1

Chain of UniProt Q14166 (Q14166 whole entry, looked up): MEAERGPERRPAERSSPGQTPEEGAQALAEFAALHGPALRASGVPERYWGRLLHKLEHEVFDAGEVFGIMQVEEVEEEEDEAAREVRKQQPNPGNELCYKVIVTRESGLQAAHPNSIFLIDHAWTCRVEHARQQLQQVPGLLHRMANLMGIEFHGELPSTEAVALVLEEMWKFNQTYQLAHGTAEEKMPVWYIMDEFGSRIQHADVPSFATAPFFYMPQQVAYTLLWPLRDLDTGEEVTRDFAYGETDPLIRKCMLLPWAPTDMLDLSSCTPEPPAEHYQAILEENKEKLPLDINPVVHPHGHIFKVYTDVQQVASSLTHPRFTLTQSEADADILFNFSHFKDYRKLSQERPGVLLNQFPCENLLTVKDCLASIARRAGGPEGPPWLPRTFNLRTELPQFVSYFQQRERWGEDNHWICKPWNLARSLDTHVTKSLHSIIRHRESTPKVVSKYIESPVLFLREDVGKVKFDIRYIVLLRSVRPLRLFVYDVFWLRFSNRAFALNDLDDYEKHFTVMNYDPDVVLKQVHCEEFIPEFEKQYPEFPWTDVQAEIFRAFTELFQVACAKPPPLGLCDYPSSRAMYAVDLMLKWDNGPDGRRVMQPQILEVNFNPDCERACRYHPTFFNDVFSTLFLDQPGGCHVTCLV
Chain of UniProt P07437 (P07437 whole entry, looked up): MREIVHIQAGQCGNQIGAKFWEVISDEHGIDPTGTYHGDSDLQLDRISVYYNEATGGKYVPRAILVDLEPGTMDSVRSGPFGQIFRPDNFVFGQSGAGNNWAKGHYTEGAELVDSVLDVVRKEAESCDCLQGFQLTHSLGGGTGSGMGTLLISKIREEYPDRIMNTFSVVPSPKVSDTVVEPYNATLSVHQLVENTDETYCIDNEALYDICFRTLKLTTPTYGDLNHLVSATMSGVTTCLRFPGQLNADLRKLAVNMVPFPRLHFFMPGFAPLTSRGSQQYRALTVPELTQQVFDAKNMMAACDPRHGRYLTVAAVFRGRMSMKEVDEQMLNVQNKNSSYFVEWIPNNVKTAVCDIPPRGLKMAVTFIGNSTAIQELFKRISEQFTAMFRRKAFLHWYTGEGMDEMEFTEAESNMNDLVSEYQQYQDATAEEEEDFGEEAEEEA
Chain of UniProt Q9Y5K5 (Q9Y5K5 whole entry, looked up): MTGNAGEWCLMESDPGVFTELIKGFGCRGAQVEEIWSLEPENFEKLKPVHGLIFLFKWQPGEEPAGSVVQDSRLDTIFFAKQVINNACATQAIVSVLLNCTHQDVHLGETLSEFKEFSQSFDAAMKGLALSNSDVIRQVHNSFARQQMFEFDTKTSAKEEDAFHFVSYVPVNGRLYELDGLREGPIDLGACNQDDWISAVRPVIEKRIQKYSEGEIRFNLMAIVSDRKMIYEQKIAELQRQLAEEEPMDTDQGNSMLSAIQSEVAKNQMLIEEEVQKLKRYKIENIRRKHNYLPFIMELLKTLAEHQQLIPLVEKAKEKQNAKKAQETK
Chain of UniProt Q9NUQ7 (Q9NUQ7 whole entry, looked up): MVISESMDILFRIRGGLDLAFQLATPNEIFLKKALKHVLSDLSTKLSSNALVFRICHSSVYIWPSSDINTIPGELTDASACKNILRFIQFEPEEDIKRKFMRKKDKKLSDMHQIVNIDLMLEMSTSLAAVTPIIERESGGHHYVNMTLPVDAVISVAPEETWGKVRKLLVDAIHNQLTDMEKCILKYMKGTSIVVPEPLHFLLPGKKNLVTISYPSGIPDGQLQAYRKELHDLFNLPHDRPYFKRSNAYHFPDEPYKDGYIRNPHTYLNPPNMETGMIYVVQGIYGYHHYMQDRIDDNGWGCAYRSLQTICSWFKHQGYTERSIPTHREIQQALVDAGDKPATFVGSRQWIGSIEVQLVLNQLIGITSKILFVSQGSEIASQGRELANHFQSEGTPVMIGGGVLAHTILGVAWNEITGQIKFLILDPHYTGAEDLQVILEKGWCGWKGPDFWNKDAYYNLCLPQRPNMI
Chain of UniProt Q9H5L6 (Q9H5L6 whole entry, looked up): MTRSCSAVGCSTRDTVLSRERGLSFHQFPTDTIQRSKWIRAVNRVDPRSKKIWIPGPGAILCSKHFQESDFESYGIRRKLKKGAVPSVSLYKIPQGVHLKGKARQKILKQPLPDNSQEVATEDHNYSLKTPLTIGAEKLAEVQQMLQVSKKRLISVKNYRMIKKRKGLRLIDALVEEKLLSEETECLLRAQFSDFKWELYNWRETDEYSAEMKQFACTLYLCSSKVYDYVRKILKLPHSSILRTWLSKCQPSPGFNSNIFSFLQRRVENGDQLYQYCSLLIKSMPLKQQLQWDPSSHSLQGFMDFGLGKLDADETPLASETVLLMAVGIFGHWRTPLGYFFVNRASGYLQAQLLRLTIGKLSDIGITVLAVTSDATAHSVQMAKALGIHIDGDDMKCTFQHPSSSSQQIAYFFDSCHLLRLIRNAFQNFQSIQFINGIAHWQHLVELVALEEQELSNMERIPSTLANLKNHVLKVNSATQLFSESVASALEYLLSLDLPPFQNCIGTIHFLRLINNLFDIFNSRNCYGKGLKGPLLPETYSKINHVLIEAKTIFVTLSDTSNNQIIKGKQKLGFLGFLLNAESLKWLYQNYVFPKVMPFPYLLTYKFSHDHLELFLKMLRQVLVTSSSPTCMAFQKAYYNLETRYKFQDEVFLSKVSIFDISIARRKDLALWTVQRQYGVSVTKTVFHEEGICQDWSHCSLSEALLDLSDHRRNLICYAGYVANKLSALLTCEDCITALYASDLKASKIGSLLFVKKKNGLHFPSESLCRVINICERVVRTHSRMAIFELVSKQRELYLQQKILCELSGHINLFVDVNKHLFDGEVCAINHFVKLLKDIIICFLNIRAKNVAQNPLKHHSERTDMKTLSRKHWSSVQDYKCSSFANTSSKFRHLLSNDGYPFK
Chain of UniProt P68371 (P68371 whole entry, looked up): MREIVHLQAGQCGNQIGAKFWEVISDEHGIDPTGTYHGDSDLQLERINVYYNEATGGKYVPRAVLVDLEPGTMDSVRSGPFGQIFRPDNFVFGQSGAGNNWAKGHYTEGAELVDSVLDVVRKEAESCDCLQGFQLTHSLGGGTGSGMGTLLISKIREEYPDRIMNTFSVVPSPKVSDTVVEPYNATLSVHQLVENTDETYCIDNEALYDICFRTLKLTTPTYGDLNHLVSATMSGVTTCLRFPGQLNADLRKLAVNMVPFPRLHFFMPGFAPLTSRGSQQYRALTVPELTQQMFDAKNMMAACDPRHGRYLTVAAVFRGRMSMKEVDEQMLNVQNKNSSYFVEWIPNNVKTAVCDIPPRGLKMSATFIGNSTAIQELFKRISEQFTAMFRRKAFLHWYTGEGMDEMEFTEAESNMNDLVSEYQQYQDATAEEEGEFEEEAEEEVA
Chain of UniProt Q5T6F2 (Q5T6F2 whole entry, looked up): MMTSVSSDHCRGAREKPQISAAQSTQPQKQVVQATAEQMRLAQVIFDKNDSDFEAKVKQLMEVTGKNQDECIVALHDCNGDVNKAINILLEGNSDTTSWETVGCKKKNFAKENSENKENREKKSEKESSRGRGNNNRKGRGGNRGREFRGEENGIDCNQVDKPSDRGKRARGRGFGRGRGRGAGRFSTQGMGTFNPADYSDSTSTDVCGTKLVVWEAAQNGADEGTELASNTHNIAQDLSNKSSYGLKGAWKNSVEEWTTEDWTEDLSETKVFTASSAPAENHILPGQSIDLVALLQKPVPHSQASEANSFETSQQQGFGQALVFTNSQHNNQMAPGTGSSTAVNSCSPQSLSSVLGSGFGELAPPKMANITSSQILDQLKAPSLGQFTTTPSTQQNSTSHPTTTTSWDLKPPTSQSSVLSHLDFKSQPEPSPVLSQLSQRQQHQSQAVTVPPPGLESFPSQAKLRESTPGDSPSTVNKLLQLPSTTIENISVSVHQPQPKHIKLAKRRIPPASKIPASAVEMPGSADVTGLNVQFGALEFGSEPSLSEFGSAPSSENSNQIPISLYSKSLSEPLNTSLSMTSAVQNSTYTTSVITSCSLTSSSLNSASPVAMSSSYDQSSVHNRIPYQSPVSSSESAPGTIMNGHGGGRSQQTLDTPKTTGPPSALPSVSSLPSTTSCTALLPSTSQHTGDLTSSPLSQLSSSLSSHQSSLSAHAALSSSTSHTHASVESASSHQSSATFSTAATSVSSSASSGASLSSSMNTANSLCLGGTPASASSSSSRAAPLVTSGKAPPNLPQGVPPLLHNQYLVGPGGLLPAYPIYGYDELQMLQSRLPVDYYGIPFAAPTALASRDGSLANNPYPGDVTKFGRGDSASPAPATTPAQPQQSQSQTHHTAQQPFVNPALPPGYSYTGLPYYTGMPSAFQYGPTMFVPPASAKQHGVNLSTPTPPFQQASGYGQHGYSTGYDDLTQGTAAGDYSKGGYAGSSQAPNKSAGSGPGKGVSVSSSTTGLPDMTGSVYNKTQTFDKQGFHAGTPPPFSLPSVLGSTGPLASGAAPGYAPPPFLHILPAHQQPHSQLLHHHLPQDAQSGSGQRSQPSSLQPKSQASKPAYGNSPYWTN
Chain of UniProt P42167 (P42167 whole entry, looked up): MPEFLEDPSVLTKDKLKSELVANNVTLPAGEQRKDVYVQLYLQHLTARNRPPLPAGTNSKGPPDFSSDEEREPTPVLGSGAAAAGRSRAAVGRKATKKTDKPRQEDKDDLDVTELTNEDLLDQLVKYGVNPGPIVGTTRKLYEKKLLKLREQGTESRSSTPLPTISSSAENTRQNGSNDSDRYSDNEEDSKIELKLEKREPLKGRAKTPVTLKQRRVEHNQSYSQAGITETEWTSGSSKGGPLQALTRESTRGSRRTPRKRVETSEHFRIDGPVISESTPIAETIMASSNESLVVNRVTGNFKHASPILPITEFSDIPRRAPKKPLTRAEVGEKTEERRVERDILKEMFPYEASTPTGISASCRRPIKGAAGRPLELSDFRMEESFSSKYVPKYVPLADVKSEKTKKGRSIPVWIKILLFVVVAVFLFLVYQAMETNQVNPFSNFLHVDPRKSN
Chain of UniProt Q8N511 (Q8N511 whole entry, looked up): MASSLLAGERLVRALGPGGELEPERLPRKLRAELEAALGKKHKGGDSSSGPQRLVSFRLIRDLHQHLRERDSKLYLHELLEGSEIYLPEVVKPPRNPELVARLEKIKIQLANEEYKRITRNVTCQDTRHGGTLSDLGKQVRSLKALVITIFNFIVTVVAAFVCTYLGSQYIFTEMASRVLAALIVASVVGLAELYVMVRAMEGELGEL

Target	log2 fold change (vemurafenib)	log2 fold change [1]	log2 fold change (barasertib)	log2 fold change [2]	log2 fold change (volasertib)	log2 fold change [3]	log2 fold change [4]	log2 fold change [5]	log2 fold change (saracatinib)	log2 fold change (sotrastaurin)
TUBA1B (UniProt P68363)	0.009	0	0.013	-0.02	-0.046	0.013	-0.008	-0.011	0.003	0.017
UBAP2L isoform 5 (UniProt Q14157)	-0.002	0.025	0.013	0.023	-0.006	0.013	0.028	-0.01	0.03	-0.002
TSFM (UniProt P43897)	-0.007	0.005	0.031	-0.041	-0.089	0.006	0.081	-0.05	-0.014	-0.012
TLE3 isoform 4 (UniProt Q04726)	0.009	0.01	0.005	0.065	0.021	0.027	-0.001	0.01	0.017	-0.017
TCP11L1 (UniProt Q9NUJ3)	-0.078	0.014	0.038	0.045	-0.054	0.009	-0.244	0.097	-0.007	0.009
TUBB4B (UniProt P68371)	0.006	0.004	-0.092	-0.032	-0.034	0.005	-0.134	-0.011	0.03	-0.021
TECR (UniProt Q9NZ01)	-0.003	0.054	0.082	-0.02	0.001	0.032	0.014	-0.247	0.045	-0.034
THAP9 (UniProt Q9H5L6)	0.199	0.07	0.117	0.309	0.088	-0.401	-0.66 (active)	0.151	0	0.076
TDRKH (UniProt Q9Y2W6)	0.07	0.055	0.031	-0.195	-0.052	-0.003	-0.095	0.058	-0.004	-0.039
TTLL12 (UniProt Q14166)	0.016	0.007	-0.001	-0.07	-0.07	0.019	-0.033	0.009	0.004	0.022
TIMELESS (UniProt Q9UNS1)	0.035	0.031	0.039	-0.058	0.043	0.013	-0.094	-0.07	0.035	0
TJP1 isoform 2 (UniProt Q07157)	0.023	0	-0.003	0.064	-0.01	-0.045	-0.046	0.057	0.014	0.014
TMEM199 (UniProt Q8N511)	0	0.026	0.009	0.023	0	-0.003	-0.06	0.054	0.048	0.035
TUBGCP2 isoform 4 (UniProt Q9BSJ2)	0.02	0.01	0.027	0.001	-0.049	0.021	0.078	-0.064	-0.035	0
TMPO (UniProt P42167)	0.063	0.008	0.003	-0.01	0.013	0.022	0.033	-0.033	0.014	-0.014
TRMT12 (UniProt Q53H54)	0.059	-0.009	0.068	-0.17	-0.052	0.047	-0.303	0.281	-0.021	-0.047
TCF3 (UniProt P15923)	-0.01	0.002	0.012	0.129	0.002	0.047	0.028	0.043	-0.158	0.002
TTF2 (UniProt Q9UNY4)	0.008	0.037	0.027	-0.028	0.022	0.003	-0.003	-0.026	0.025	0.024
UFSP2 (UniProt Q9NUQ7)	0.074	-0.018	-0.019	0.072	-0.071	0.016	-0.011	0.002	0.036	0.018
UGDH (UniProt O60701)	0.008	0.017	-0.003	-0.062	-0.045	0.011	-0.028	-0.021	0.187	0.003
TPX2 (UniProt Q9ULW0)	-0.006	-0.013	-0.036	0.093	0.012	-0.035	0.04	-0.007	0.03	-0.016
TFCP2 (UniProt Q12800)	0.023	0.049	0.007	-0.064	-0.064	0.045	-0.042	-0.083	0.022	-0.006
UBR5 (UniProt O95071)	0.004	0.035	0.045	0.006	-0.031	0.01	-0.029	0.003	0.019	-0.005
TUBB (UniProt P07437)	0.018	0.003	-0.051	-0.02	-0.063	-0.017	-0.041	0.004	0.029	0.017
TUBAL3 (UniProt A6NHL2)	0.084	-0.024	-0.011	-0.122	0.041	-0.196	-0.413	0.284	0.001	–
UCHL5 isoform 3 (UniProt Q9Y5K5)	0.013	0.016	-0.001	-0.019	-0.017	0.014	0.164	-0.06	-0.012	-0.005
TBRG4 (UniProt Q969Z0)	-0.016	0.008	0.051	-0.075	-0.079	0.048	0.052	-0.128	0.026	0.013
TUBE1 (UniProt Q9UJT0)	0.036	0.012	0.03	0.112	-0.005	0.028	0.257	-0.082	0.089	0.043
UBAP2 (UniProt Q5T6F2)	0.009	0.016	-0.007	0.071	-0.002	0.004	-0.172	0.106	0.028	0.02
